Experimental data reported in PubChem BioAssay (NCATS).
Results filed as inconclusive are left out. Active and inactive are the calls of the source. Unless noted, calls follow the shape of the dose curve; as a rule, active = well fitted curve in the direction sought with a large enough effect; inconclusive = small, poorly fitted or top-dose-only effect, or another doubt; inactive = no such curve, though single readings can be large; an effect the other way counts as inactive or inconclusive.

What was measured:
[1] = target: Estrogen receptor (Homo sapiens) (UniProt P03372); test: qHTS assay for small molecule agonists of estrogen receptor alpha signaling (AID 588514; calls by dose curve; also: nearly all actives have a fitted effect of over 70% in size; also: potency is read from the fitted curve at half-maximal effect;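 as to activation: 0% = vehicle only and 100% = reference agonist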)
Method in brief: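 Reporter-gene assay. […] controls beta-lactamase in HEK 293 GripTite cells; after 18 hrs with compound, CCF4 substrate is added for 2 hrs and fluorescence is read.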

[2] = target: Glucocorticoid receptor (Homo sapiens) (UniProt P04150); test: qHTS assay for small molecule agonists of glucocorticoid receptor signaling (AID 588532; active = well fitted curve in the direction sought with a large enough effect in the signal ratio, with a control signal flat; the % refers to the signal ratio;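 also: 100% = dexamethasone at 0.1 µM and 0% = DMSO only wells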); details: HeLa MMTV-bla, beta-lactamase ratio, agonist, 18 h; stronger effect = higher value; percent of dexamethasone control, DMSO zero
Method in brief: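 Quantitative HTS using CellSensor MMTV-bla HeLa cells in charcoal/dextran-treated serum; compounds tested up to 92 uM. After 18 h at 37 C, CCF4 dye reported reporter induction.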

[3] = target: Glucocorticoid receptor (Homo sapiens) (UniProt P04150); test: qHTS assay for small molecule antagonists of glucocorticoid receptor signaling (AID 588533; active = well fitted inhibition curve with a large enough effect in the signal ratio, with a control signal flat, not every such curve was filed as active; the % refers to the signal ratio;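 also: cells stimulated with 2 nM dexamethasone as agonist; % is scaled to controls: 0 for no effect and ±100 for the full control effect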)
Method in brief: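 Antagonist-mode qHTS: compound titrations added to GRE-bla HeLa cells, then dexamethasone 2 nM final; 18 h, 37 C. CCF4 FRET fluorescence normalized to dexamethasone and DMSO; IC50 from Hill fit.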

[4] = qHTS assay for small molecule antagonists of peroxisome proliferator-activated receptor delta signaling (AID 588535); details: HEK293T PPARd-UAS-bla, beta-lactamase FRET ratio, 18 h; 460 nm channel;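 also: cells co-treated with a PPAR-delta agonist as stimulator during compound exposure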
Method in brief: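 Cell-based beta-lactamase assay in antagonist mode: 4000 HEK293T PPAR-delta-UAS-bla cells per well, 5 hr preincubation then 18 hr compound incubation at 37 C. IC50 obtained by Hill equation fitting.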

[5] = target: Peroxisome proliferator-activated receptor gamma (Homo sapiens) (UniProt P37231); test: qHTS assay for small molecule agonists of peroxisome proliferator-activated receptor gamma signaling (AID 588536; active = well fitted curve in the direction sought with a large enough effect in the signal ratio, with a control signal flat, not every such curve was filed as active; the % refers to the signal ratio;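 also: 0% = DMSO basal wells and 100% = rosiglitazone at 2 µM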)
Method in brief: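 HEK293 UAS-bla reporter line, 1% charcoal/dextran FBS; titration, 16 h, 37 C; CCF4 loading 2 h RT; fluorescence 460/530 nm. Normalized to rosiglitazone 2 uM = 100%, DMSO = 0%.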

[6] = target: Vitamin D3 receptor (Homo sapiens) (UniProt P11473); test: qHTS assay for small molecule agonists of vitamin D receptor signaling (AID 588543; calls by dose curve;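 also: 0% = DMSO basal and 100% = reference agonist control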)
Method in brief: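 Reporter cells (HEK293T, VDR-UAS-bla) were seeded in medium with 2% charcoal-stripped serum and incubated 5 h, then compounds in concentration series were added for 16 h at 37 °C. Stimulation was scaled between DMSO basal and 50 nM 1α,25-dihydroxyvitamin D3.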

[7] = qHTS assay for small molecule agonists of retinoid X receptor alpha signaling (AID 588544; calls by dose curve;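 as to activation: 0% = DMSO basal wells and 100% = reference agonist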); details: HEK293T RXRa-UAS-bla, beta-lactamase reporter, 18 h; 530 nm emission
[8] = target: Retinoic acid receptor RXR-alpha (Homo sapiens) (UniProt P19793); test: as above
[9] = target: Thyroid hormone receptor beta (Homo sapiens) (UniProt P10828); test: qHTS assay for small molecule agonists of thyroid hormone receptor beta signaling (AID 588545; calls by dose curve;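 also: 0% = DMSO only and 100% = 10 nM T3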)
Method in brief: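 Beta-lactamase reporter activity under TR response element control is measured in HEK 293 cells after 18 hrs compound exposure. Signal is ratiometric CCF4 fluorescence, 460/530 nm.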

[10] = target: Thyroid hormone receptor beta (Homo sapiens) (UniProt P10828); test: qHTS assay for small molecule antagonists of thyroid hormone receptor beta signaling (AID 588547; active = well fitted inhibition curve with a large enough effect in the signal ratio, with a control signal flat, not every such curve was filed as active; the % refers to the signal ratio;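 also: cells stimulated with 0.4 nM T3 agonist during compound exposure; series mostly up to about 77 µM; % is scaled to controls: 0 for no effect and ±100 for the full control effect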); details: TR-UAS-bla HEK293, beta-lactamase ratio, antagonist mode, 18 h
Method in brief: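 Inhibition of T3-driven (0.4nM final) beta-lactamase reporter activity was measured over 0.59 nM to 92 uM compound after 18 h at 37 C. The cells were GripTite HEK293 TR-UAS-bla in charcoal/dextran-stripped serum, with CCF4 ratio read-out and IC50 from Hill fits.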

[11] = qHTS assay for environmental chemicals that activate the Aryl hydrocarbon Receptor (AhR) signaling pathway (AID 651777); details: 1A2-DRE human hepatoma cells, luciferase, 24 h; activation: stronger effect = higher value; also: % of control where 0% means no effect; nearly all actives have a fitted effect of over 15% in size
Method in brief: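 Luminescence read-out: One-Glo added for 30 min at RT after 24 hr compound treatment (37 C, 5% CO2) of human hepatoma cells expressing a DRE/CYP1A2 promoter–luciferase reporter; increased signal indicates AhR activation.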

[12] = target: Peroxisome proliferator-activated receptor alpha (Homo sapiens) (UniProt Q07869); test: qHTS assay for small molecule agonists of the peroxisome proliferator-activated receptor alpha (PPARalpha) signaling pathway (AID 651778); details: PathHunter PPARalpha complementation, chemiluminescence, 6 h; max response: stronger effect = higher value; also: % of control where 0% means no effect
Method in brief: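 Chemiluminescence from complemented enzyme reported PPARalpha activation in cells after 6 hr of compound treatment at 37 C. The detection reagent was incubated for 60 min at room temperature, and compounds were scored as agonists.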

[13] = qHTS assay for small molecule agonists of the antioxidant response element (ARE) signaling pathway measured by Nrf2-dependant transcriptional activity (AID 720636; active = well fitted curve in the direction sought with a large enough effect in the repeat runs; an effect the other way counts as inactive or inconclusive;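 also: HepG2 cells with an ARE-driven luciferase reporter; % of control where 0% means no effect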)
Method in brief: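 HepG2 ARE-luc reporter line, 1% dialyzed FBS; 6 hr attachment at 37 C, compound pinned in, 16 hr at 37 C/5% CO2; ONE-Glo, 30 min RT, luminescence read.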

[14] = qHTS assay for small molecule agonists of the antioxidant response element (ARE) signaling pathway measured by Nrf2-dependant transcriptional activity - cell viability counter screen (AID 720653; active = well fitted curve in the direction sought with a large enough effect in the repeat runs; an effect the other way counts as inactive or inconclusive; also: % is scaled to controls: 0 for no effect and ±100 for the full control effect); details: ARE-bla HepG2 viability, CellTiter-Glo ATP luminescence, 16 h; max response: stronger effect = lower value
Method in brief: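 Cytotoxicity counter screen: intracellular ATP quantified by CellTiter-Glo luminescence in the same ARE-bla HepG2 plates, after 16 h compound exposure and a 2 h beta-lactamase substrate step.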

[15] = qHTS assay for cell viability of HEK293 cells (AID 743288); details: ATP luminescence (CellTiter-Glo), 18 h; max response: stronger effect = lower value; also: % is scaled to controls: 0 for no effect and ±100 for the full control effect; nearly all actives have a fitted effect of over 50% in size
Method in brief: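 HEK293 parental, 2,000 cells/well; ≥5 h pre-incubation 37 C; pintool compound addition; 18 h, 37 C; CellTiter-Glo 30 min RT; luminescence read.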

[16] = qHTS assay for cell viability of the p53RE-bla HCT-116 cell line (AID 743292); also: % is scaled to controls: 0 for no effect and ±100 for the full control effect; nearly all actives have a fitted effect of over 55% in size
Method in brief: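 Luminescent ATP quantitation (CellTiter-Glo) served as the viability read-out; reagent was added after 16 h compound exposure at 37 C and read after 30 min at room temperature. Cells: p53RE-bla HCT-116, 4,000 per well.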

[17] = target: Nuclear receptor subfamily 1 group I member 2 (Rattus norvegicus) (UniProt Q9R1A7); test: qHTS assay for small molecule activators of the rat pregnane X receptor (rPXR) signaling pathway (AID 651751; call rule not given here; also: 0% is about no effect); details: rPXR reporter cells, luciferase (One-Glo), 24 h
[18] = qHTS assay for small molecule activators of the human pregnane X receptor (PXR) signaling pathway (AID 720659; call rule not given here; also: 0% is about no effect)
[19] = qHTS assay for small molecule antagonists of retinoid X receptor alpha signaling (AID 588546; active = well fitted inhibition curve with a large enough effect in the signal ratio, with a control signal flat, not every such curve was filed as active; the % refers to the signal ratio;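 also: cells stimulated with 9-cis-retinoic acid as agonist; % is scaled to controls: 0 for no effect and ±100 for the full control effect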); details: HEK293T RXRa-UAS-bla, beta-lactamase ratio, antagonist mode; measured here: W530 green channel, cytotoxicity proxy
Method in brief: (§1)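 Beta-lactamase reporter inhibition, read as CCF4 fluorescence ratio (ex 405, em 460/530 nm) after 2 h at RT. HEK293T UAS-bla cells, 2500/well, were stimulated with 9-cis-RA at 500 or 100 nM final alongside test compound for 18 h at 37 C.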

[20] = target: Retinoic acid receptor RXR-alpha (Homo sapiens) (UniProt P19793); test: as above; details: HEK293T RXRa-UAS-bla, beta-lactamase ratio, antagonist mode
Method in brief: as §1

Chain of Estrogen receptor (Homo sapiens) (P03372 whole entry, looked up): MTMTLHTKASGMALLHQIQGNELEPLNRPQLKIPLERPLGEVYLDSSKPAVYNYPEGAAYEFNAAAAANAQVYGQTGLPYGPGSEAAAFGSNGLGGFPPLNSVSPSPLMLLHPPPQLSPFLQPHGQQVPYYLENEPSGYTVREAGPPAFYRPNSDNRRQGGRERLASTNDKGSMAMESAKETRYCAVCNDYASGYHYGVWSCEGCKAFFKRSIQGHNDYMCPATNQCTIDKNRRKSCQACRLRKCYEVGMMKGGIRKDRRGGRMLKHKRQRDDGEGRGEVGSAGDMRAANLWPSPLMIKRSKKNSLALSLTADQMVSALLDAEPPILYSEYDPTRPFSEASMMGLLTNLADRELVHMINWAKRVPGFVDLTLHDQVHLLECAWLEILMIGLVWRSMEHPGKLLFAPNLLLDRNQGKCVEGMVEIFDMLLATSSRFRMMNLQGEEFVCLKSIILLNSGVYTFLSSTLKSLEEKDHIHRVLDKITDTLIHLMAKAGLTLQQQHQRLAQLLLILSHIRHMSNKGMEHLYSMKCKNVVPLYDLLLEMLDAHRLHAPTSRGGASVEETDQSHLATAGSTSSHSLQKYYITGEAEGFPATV
Chain of Nuclear receptor subfamily 1 group I member 2 (Rattus norvegicus) (Q9R1A7 whole entry, looked up): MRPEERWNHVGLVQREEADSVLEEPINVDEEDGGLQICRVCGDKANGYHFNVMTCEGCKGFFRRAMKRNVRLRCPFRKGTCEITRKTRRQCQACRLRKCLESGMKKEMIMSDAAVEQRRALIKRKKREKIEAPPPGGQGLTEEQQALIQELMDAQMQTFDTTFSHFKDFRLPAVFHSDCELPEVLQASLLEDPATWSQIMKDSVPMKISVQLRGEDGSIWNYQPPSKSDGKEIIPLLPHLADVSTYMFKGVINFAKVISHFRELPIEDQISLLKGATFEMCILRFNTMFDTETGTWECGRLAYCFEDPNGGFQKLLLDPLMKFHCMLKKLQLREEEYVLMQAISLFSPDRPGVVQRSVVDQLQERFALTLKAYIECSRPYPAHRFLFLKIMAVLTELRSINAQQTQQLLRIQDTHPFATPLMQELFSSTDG
Chain of Glucocorticoid receptor (Homo sapiens) (P04150 whole entry, looked up): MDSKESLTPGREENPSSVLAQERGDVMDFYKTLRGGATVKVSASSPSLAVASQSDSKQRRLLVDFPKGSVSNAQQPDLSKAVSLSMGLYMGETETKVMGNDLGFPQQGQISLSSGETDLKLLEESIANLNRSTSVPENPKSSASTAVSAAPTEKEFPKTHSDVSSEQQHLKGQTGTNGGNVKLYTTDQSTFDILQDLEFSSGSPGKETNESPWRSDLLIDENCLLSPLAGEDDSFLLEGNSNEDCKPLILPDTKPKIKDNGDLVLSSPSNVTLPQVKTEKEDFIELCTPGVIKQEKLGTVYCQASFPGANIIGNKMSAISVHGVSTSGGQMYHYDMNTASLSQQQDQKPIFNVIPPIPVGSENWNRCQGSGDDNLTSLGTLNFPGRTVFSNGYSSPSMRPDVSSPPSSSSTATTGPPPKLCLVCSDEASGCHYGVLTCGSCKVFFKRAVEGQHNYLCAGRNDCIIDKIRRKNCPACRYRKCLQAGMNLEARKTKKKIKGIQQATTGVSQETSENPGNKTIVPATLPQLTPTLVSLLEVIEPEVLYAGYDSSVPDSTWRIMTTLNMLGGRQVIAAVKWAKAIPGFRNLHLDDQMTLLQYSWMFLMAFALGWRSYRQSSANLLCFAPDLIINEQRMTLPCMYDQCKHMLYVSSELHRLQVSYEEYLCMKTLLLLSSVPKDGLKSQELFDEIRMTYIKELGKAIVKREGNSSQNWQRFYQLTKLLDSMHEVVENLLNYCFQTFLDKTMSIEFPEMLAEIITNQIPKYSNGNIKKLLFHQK
Chain of Retinoic acid receptor RXR-alpha (Homo sapiens) (P19793 whole entry, looked up): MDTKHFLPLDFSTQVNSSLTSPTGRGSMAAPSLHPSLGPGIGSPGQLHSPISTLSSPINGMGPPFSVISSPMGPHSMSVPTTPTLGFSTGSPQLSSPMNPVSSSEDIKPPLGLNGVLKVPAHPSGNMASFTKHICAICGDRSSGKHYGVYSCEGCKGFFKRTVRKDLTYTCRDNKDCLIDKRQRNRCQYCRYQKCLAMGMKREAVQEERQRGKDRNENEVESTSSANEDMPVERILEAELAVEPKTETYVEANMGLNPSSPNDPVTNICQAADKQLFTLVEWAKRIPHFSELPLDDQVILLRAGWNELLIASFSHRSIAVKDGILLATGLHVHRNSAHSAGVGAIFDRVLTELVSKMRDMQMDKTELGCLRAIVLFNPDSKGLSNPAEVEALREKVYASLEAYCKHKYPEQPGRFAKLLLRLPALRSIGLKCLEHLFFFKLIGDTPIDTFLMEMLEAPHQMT
Chain of Thyroid hormone receptor beta (Homo sapiens) (P10828 whole entry, looked up): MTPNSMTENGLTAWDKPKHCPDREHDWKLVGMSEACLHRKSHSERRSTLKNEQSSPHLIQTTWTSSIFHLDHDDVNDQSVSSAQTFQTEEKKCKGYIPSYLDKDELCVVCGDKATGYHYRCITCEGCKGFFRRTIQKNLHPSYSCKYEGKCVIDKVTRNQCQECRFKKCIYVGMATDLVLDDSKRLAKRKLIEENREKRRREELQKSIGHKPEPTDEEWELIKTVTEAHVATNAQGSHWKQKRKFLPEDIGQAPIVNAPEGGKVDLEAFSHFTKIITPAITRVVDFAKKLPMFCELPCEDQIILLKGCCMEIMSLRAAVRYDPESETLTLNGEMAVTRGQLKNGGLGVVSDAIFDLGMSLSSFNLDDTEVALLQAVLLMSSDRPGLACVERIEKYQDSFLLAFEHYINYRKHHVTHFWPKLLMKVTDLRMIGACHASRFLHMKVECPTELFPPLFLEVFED
Chain of Peroxisome proliferator-activated receptor gamma (Homo sapiens) (P37231 whole entry, looked up): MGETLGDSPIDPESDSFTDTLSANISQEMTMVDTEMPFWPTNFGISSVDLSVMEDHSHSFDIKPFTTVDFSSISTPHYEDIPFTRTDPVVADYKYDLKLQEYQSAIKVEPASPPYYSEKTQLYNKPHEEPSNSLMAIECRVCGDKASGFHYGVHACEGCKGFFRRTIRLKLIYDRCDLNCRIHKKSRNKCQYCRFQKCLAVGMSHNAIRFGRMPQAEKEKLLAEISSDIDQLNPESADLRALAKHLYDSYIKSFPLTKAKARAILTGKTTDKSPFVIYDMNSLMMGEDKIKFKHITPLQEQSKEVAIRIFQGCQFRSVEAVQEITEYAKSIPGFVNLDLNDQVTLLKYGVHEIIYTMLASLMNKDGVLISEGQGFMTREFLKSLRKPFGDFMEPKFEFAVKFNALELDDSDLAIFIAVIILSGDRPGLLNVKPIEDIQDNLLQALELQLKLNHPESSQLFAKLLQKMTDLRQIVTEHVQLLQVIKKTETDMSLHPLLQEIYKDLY
Chain of Peroxisome proliferator-activated receptor alpha (Homo sapiens) (Q07869 whole entry, looked up): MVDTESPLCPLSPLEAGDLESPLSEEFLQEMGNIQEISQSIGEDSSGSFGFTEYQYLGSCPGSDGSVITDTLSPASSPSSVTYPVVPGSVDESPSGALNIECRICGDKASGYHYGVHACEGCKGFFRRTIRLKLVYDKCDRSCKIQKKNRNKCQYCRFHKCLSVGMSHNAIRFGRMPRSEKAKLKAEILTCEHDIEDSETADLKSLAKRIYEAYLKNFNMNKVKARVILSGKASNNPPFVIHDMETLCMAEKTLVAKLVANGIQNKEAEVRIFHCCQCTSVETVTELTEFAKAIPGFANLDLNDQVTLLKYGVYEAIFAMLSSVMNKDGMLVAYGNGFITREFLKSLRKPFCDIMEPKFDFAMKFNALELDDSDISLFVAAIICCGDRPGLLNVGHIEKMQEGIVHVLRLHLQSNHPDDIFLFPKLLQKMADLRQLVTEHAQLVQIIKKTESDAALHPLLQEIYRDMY
Chain of Vitamin D3 receptor (Homo sapiens) (P11473 whole entry, looked up): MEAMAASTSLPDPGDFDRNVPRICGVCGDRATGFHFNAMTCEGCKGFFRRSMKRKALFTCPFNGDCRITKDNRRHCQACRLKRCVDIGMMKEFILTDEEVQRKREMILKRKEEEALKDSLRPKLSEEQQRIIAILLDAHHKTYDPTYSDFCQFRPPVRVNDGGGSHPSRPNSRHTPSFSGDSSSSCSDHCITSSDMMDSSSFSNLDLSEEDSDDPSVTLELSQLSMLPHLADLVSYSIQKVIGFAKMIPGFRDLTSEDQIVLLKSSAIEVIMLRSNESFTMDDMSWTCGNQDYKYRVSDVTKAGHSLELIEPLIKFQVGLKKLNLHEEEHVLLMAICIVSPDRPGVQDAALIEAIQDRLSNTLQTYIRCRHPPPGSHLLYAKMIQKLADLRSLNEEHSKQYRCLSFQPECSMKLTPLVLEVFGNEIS

CN(C)c1nc(=O)n(C2CCC(O)CC2)c(=O)n1C (stereo not given)
20.4%: max response [4]
inactive: Potency [1] | activation [2] 6.12% | Potency [3] | outcome [5] | outcome [6] | Potency [8] | Potency [9] | activity change % (negative = inhibition) [10] 11.1% | activation [11] -0.637% | max response [12] -3.35% | Potency [13] | max response [14] 6.16% | max response [15] -7.57% | Potency [16] | max response [17] -1.79% | outcome [18]
-9.86%: max response [7]

O=S(=O)(O)c1cc(S(=O)(=O)O)c2c(N=Nc3ccccc3)c(O)ccc2c1
-19.3%: max response [4]
inactive: Potency [3] | Potency [8] | Potency [9] | activity change % (negative = inhibition) [10] -8.36% | activation [11] 0.18% | max response [12] -5.78% | Potency [13] | max response [14] -9.68% | max response [15] -12.7% | Potency [16] | max response [17] 3.04%
-6.55%: max response [7]

CC(C)(C)c1ccc(O)c(C(C)(C)C)c1
-10.9%: max response [7]
-6.68%: max response [19]
inactive: activation [2] -9.25% | Potency [3] | outcome [5] | outcome [6] | Potency [8] | Potency [9] | max response [20] -3.49% | activity change % (negative = inhibition) [10] 5.44% | activation [11] 0.859% | max response [12] 8.37% | Potency [13] | max response [14] -2.61% | max response [15] -8.41% | Potency [16] | max response [17] 6.32%

CCCCCCCCCCCCCC(=O)OC
-19.8%: max response [4]
-10%: max response [19]
inactive: Potency [1] | activation [2] -4.01% | Potency [3] | outcome [5] | Potency [8] | Potency [9] | max response [20] -1.05% | activity change % (negative = inhibition) [10] 3.36% | activation [11] 0.0228% | max response [12] 0.157% | Potency [13] | max response [14] -15.8% | max response [15] 4.18% | Potency [16] | max response [17] 2.49% | outcome [18]
0.848%: max response [7]

CCC/C(=N\OCC)C1=C(O)CC(O)(CC(C)S(=O)(=O)CC)CC1=O (stereo not given)
-7.24%: max response [19]
9.67%: max response [4]
inactive: Potency [1] | activation [2] -6.04% | Potency [3] | outcome [6] | Potency [8] | Potency [9] | max response [20] 3.08% | activation [11] 3.19% | max response [12] -0.0131% | Potency [13] | max response [14] -10.1% | max response [15] -1.14% | Potency [16] | max response [17] 2.09% | outcome [18]
-16.2%: max response [7]

O=C(O)c1cccc(C(=O)O)c1
inactive: activation [2] -2.7% | Potency [3] | outcome [5] | Potency [8] | Potency [9] | max response [20] -3.25% | activity change % (negative = inhibition) [10] 17% | activation [11] -2.6% | max response [12] -0.8% | Potency [13] | max response [14] -9.16% | max response [15] -0.837% | Potency [16] | max response [17] 0.205% | outcome [18]
-5.27%: max response [19]
-2.92%: max response [4]
-13%: max response [7]

CSc1ccc(Cl)cc1
18.6%: max response [19]
24.7%: max response [4]
8.86%: max response [7]
inactive: Potency [1] | activation [2] -2.12% | Potency [3] | outcome [5] | outcome [6] | Potency [8] | Potency [9] | max response [20] -2.56% | activation [11] -3.53% | max response [12] -0.0243% | Potency [13] | max response [14] -9.05% | max response [15] -19.5% | Potency [16] | max response [17] -1.44% | outcome [18]

CCCCCCCCC(=O)O
-21.9%: max response [7]
inactive: activation [2] 1.63% | Potency [3] | Potency [8] | max response [20] -41.9% | activity change % (negative = inhibition) [10] 3.07% | activation [11] 2.74% | max response [12] 1.35% | max response [14] -7.02% | max response [15] -14.6% | Potency [16] | max response [17] -1.4% | outcome [18]
-26.9%: max response [4]
-8.04%: max response [19]

CC1(C)CC(NCCCCCCNC2CC(C)(C)NC(C)(C)C2)CC(C)(C)N1
inactive: Potency [1] | activation [2] -7.91% | Potency [3] | outcome [5] | outcome [6] | Potency [8] | Potency [9] | max response [20] 2.64% | activity change % (negative = inhibition) [10] -26.6% | activation [11] 0.472% | max response [12] -0.876% | max response [14] -7.27% | max response [15] -6.6% | Potency [16] | max response [17] 1.41% | outcome [18]
-2.83%: max response [7]
-10.1%: max response [19]

CC1COCc2cc3c(cc21)C(C)(C)C(C)C3(C)C (stereo not given)
-16.1%: max response [4]
inactive: activation [2] 13.9% | Potency [3] | outcome [5] | outcome [6] | Potency [8] | Potency [9] | max response [20] 0.528% | activity change % (negative = inhibition) [10] 0.269% | activation [11] 1.13% | max response [12] 7.58% | Potency [13] | max response [14] -2.78% | max response [15] -3.83% | Potency [16] | max response [17] 3.75%
-11.9%: max response [7]
active: Potency [1] 11.2 µM
-17.6%: max response [19]

Cc1ccc(N=Nc2c(O)ccc3ccccc23)c([N+](=O)[O-])c1
-14.3%: max response [7]
inactive: Potency [1] | activation [2] -1.07% | Potency [3] | outcome [6] | Potency [8] | Potency [9] | max response [20] -0.783% | activity change % (negative = inhibition) [10] -2.29% | max response [12] 0.597% | max response [14] -11.8% | max response [15] -2.16% | Potency [16] | max response [17] 5.08%
-4.75%: max response [19]
39.9%: max response [4]

CC(=O)Nc1ccc(N=Nc2cc(C)ccc2O)cc1
14%: max response [4]
-4.33%: max response [19]
3.3%: max response [7]
inactive: Potency [1] | activation [2] -3.33% | Potency [3] | outcome [6] | Potency [8] | Potency [9] | max response [20] -20.6% | max response [12] -3.57% | max response [14] 1.65% | max response [15] -16.4% | Potency [16] | max response [17] 1.28%
